HepG2 viability = counter-screen for TGF-b inhibitors: cytotoxicity in HepG2 cells; HepG2 CAGA-GFP viability, ATP luminescence, 18 h; Potency, µM (doses to about 46.1 µM), for inactives: top-dose activity change, negative = cytotoxicity, usual class: cytotoxic; 410,000 compounds, 0.76% hits
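HepG2 CAGA-GFP cells (1000/well, DMEM with 1% FBS) received compound, then TGF-beta at 500 pg/mL final, and were incubated 18 hours at 37 degrees C. Viability was read by CellTiter-Glo luminescence. Media-only wells were set as complete cell-killing and DMSO as no toxicity.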
ATXN2 expr inh = inhibitors of ATXN2 expression | HEK-293 ATXN2-luciferase reporter, luminescence, 24 h | Potency, µM (series often up to 57 µM), for inactives: top-dose activity change, negative = inhibition, actives largely listed as inhibitors | 360,000 compounds, 0.72% hits | AID 1745845; also: % is scaled to controls: 0 for no effect and ±100 for the full control effect; nearly all actives have a fitted effect of over 55% in size
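qHTS (up to 57 uM final) was run with 24 h compound exposure of reporter cells at 37 °C. Each well was multiplexed: SteadyGlo luminescence measured ATXN2-luciferase expression after a fluorogenic Gly-Phe-AFC viability readout (25 uM final).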
TGFb SMAD3 inh = inhibitors of TGF-b signaling. Potency, µM (highest dose often 46.1 µM), inactives show at the highest dose activity, negative = inhibition, most hits filed as inhibitors. 410,000 compounds, 1.2% hits. HepG2 CAGA-GFP TGF-b/SMAD3 reporter, GFP fluorescence, 18 h; TGF-beta stimulated, 500 pg/mL final; also: % is scaled to controls: 0 for no effect and ±100 for the full control effect; nearly all actives have a fitted effect of over 65% in size
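Cell-based qHTS in HEPG2 carrying a CAGA-GFP Smad reporter; compounds added before 500 pg/mL final TGF-beta, 18 h incubation at 37 degrees C, GFP fluorescence quantified per cell by imaging cytometry.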
TDP1 cell CPT = DT40-hTDP1 cell growth loss with CPT; chicken DT40 Tdp1-/-;hTDP1 cells + 20 nM CPT, ATP luminescence, 48 h; Potency, µM (titrated, usually from 46.2 µM), inactives show top-dose activity change, negative = growth inhibition, actives largely listed as inhibitors; 420,000 compounds, 12% hits; AID 686979; also: % is scaled to controls: 0 for no effect and ±100 for the full control effect; nearly all actives have a fitted effect of over 55% in size
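Cell growth measured by CellTiter-Glo luminescence after a minimum 48 h, 37 C compound exposure with 20 nM CPT in Tdp1-knockout DT40 cells stably expressing hTDP1, seeded 400/well; qHTS titration format.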
DT40 TDP1 no CPT = qHTS for Inhibitors of human tyrosyl-DNA phosphodiesterase 1 (TDP1): qHTS in cells in absence of CPT. DT40 Tdp1-/- hTDP1 cells, no CPT, ATP luminescence, 48 h. Potency, µM (top dose mostly 46.2 µM), inactives show at the top dose activity change, negative = growth inhibition, most hits filed as inhibitors. 420,000 compounds, 15% hits. AID 686978, 2013; also: % is scaled to controls: 0 for no effect and ±100 for the full control effect; nearly all actives have a fitted effect of over 55% in size
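Growth of hTDP1-complemented DT40 Tdp1-knockout cells is measured by ATP luminescence after at least 48 hr compound exposure at 37 °C, with DMSO substituting for the 20 nM CPT used in the parallel screen.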
ATXN viability = viability counter-screen for ATXN expression inhibitors; Potency, µM (top dose mostly 56.7 µM), hits mostly cytotoxic; 400,000 compounds, 0.49% hits; S2 cells (HEK-293 line with an ATXN2-luciferase reporter) viability, CellTiter-Fluor protease fluorescence, 24 h; also: nearly all actives have a fitted effect of over 40% in size
* marks the source's active call; other numbers are inactive results; i = inactive; ? = inconclusive; . = not tested or not shown; [ ] = dose if it differs, or a comment. Sampled rows, rich in hits. Any-hit rate of the full collection: about 17%. Calls follow the shape of the dose curve; as a rule, active = well fitted curve in the direction sought with a large enough effect; inconclusive = small, poorly fitted or top-dose-only effect, or another doubt; inactive = no such curve, though single readings can be large; an effect the other way counts as inactive or inconclusive. Potency is read from the fitted curve at half-maximal effect.

SMILES	HepG2 viability	ATXN2 expr inh	TGFb SMAD3 inh	TDP1 cell CPT	DT40 TDP1 no CPT	ATXN viability
CCCCCCCCCCCCCCCC[n+]1ccc(C)cc1	-89%	.	?	0.89µM*	0.5µM*	.
Cc1ccc(NS(=O)(=O)c2ccc(C(=O)NNC(=O)c3ccccc3O)cc2)cc1	-35%	?	-19%	?	23µM*	i
O=C(COc1ccc(Cl)cc1Br)N1CCN(c2ncccn2)CC1	10%	-6%	-4%	?	-18%	i
CCOc1ccc(-n2c(SCc3ccc([N+](=O)[O-])cc3)nnc2-c2ccc(OC)cc2)cc1	-23%	-34%	-30%	18µM*	29µM*	i
COc1ccccc1NS(=O)(=O)c1ccc(C)c(C(=O)N2CCN(c3ccc(O)cc3)CC2)c1	1%	?	?	15µM*	13µM*	i
CC(C)(C)CC(C)(C)c1ccc(OCOCCOCCO)c(Cc2cc(C(C)(C)CC(C)(C)C)cc(Cc3cc(C(C)(C)CC(C)(C)C)ccc3OCOCCOCCO)c2OCOCCOCCO)c1	.	.	.	.	.	i
Cc1ccc(NS(=O)(=O)c2ccc(C(=O)NCc3cccnc3)cc2)cc1	-22%	-13%	-8%	?	15µM*	i
Cc1cccc(N(C(=O)c2snc(C(N)=O)c2N)C(C(=O)NCC2CCCO2)c2ccc3ncccc3c2)c1 (stereo not given)	0%	-4%	5%	-23%	?	i
COc1ccc(NC(=O)C2CCN(S(=O)(=O)c3ccc(OC)c(OC)c3)CC2)cc1	-27%	-8%	-1%	1%	-18%	i
COc1ccc(Nc2nc3c(S(=O)(=O)c4ccccc4)nnn3c3ccsc23)cc1OC	6%	.	52%	-11%	-7%	.
CC(C)c1ccc2[nH]c(O)c(N=NC(=O)c3cccc(S(=O)(=O)Nc4ccccc4Cl)c3)c2c1	-12%	-18%[11.3 µM]	9%	-4%	3%	i
CCOC(=O)C1=C(c2ccccc2)NC(SCC)=C(C#N)C1c1cccnc1 (stereo not given)	-24%	5%	-21%	?	?	i
Cc1ccc(OCCN2CCN(C(=O)CCC(=O)Nc3nnc(C(C)C)s3)CC2)cc1	1%	-20%	-19%	?	23µM*	i
CC(CC(=O)Nc1ccc2c(c1)OCCO2)c1ccccc1 (stereo not given)	-1%	42%	13%	?	-26%	i
Cc1ccc(NS(=O)(=O)c2cccc(C(=O)Nc3cccnc3)c2)c(C)c1	-15%	-5%	-5%	?	15µM*	i
O=c1cc(-c2ccc(F)cc2)nc(SCc2nc(-c3ccccc3Cl)no2)[nH]1	-5%	.	-24%	-30%	-24%	.
Cc1ccc(CNS(=O)(=O)c2ccc3[nH]c4c(c3c2)CCCC4)cc1	-18%	6%	?	0%	-24%	i
CC(C)(C)CC(C)(C)c1ccc(OCCO)cc1	.	.	.	8.4µM*	11µM*	.
CCC1CSC(Nc2ccc(C(=O)/C=C/c3ccc(Oc4ccccc4)cc3)cc2)=N1 (stereo not given)	-64%	?	?	23µM*	16µM*	?
O=C(CCN1CCCCC1)c1cccc(Cl)c1	-1%	-26%	0%	21µM*	?	i
C/C(=N/NC(=O)c1ccccc1O)c1ccc(N2C(=O)C3CCCCC3C2=O)cc1 (stereo not given)	-5%	4%	-55%	-19%	-5%	i
O=C(CCC1CCCN(C(=O)CCCc2ccccc2)C1)N1CCN(c2ccccn2)CC1 (stereo not given)	-32%	.	?	21µM*	?	?
Cc1nc(N(C)Cc2ccccc2)c2nnn(Cc3ccccc3)c2n1	-20%	5%	-25%	23µM*	18µM*	i
Cc1ncc2c(c1CNS(=O)(=O)N(C)C)CCN(C(=O)c1[nH]c3ccc(Cl)cc3c1C)C2	.	.	.	-5%[9.04 µM]	?	i
Cc1nc2c(c(C)c1CCC(=O)Nc1ccc(F)cc1)c(=O)n(C)c(=O)n2C	1%	-5%	-10%	?	13µM*	i
SMILES	HepG2 viability	ATXN2 expr inh	TGFb SMAD3 inh	TDP1 cell CPT	DT40 TDP1 no CPT	ATXN viability
O=C(COCc1ccccc1)N[C@@H]1c2ccccc2CC[C@H]1OCc1ccccc1	-63%	-17%	-24%	?	?	i
CCOC(=O)c1sc(=S)n(CC)c1NC(=O)c1ccccc1C	-31%	.	?	-5%	-12%	i
NS(=O)(=O)c1ccc(CCNC(=S)Nc2ccccc2)cc1	-17%	2%	-16%	-28%	-18%	i
O=C(Nc1ccc(Cc2nc3ccccc3s2)cc1)c1ccncc1	-9%	?	?	?	12µM*	i
COc1ccccc1C(CNC(=O)c1ccc(-c2ccccc2Cl)o1)N1CCCC1 (stereo not given)	-27%	?	?	23µM*	18µM*	i
COC(=O)[C@@]12C[C@@H](CC(=O)NCc3ccc(C)o3)C(=O)N(Cc3cccc4ccccc34)C1=CCC(C)(C)C2	.	.	.	21µM*	16µM*	.
COC(=O)[C@H](CC(C)C)NC(=O)c1cc2c(cn1)[nH]c1ccccc12	-1%	-5%	0%	?	?	i
CN(C[C@H](CC1CCCCC1)N(C[C@H](Cc1ccccc1)N(CCc1ccccc1)N=O)N=O)N=O	-10%	-2%	-1%	18µM*	16µM*	i
O=[N+]([O-])c1ccc(-[n+]2ccc3ccccc3c2)c([N+](=O)[O-])c1	13µM*	?	5µM*	1µM*	1.3µM*	11µM*
CCOc1ccccc1C(=O)OCC(=O)Nc1nnc(-c2ccccc2)o1	-19%	-3%	-5%	?	16µM*	i
O=C(c1cccnc1)N1N=C(C2CCCCC2)CC1(O)C(F)(F)F (stereo not given)	-6%	8%	-4%	6.5µM*	8.2µM*	i
COC(=O)c1sccc1NC(=O)CSCCc1ccncc1	1%	-3%	20%	-9%	-11%	i
O=S(=O)(Nc1cc(Br)cc2cccnc12)c1ccccc1	1%	.	8.9µM*	.	.	.
Cc1cc(C)cc(-n2c(N)c(C(=O)Nc3c(C)n(C)n(-c4ccccc4)c3=O)c3nc4ccccc4nc32)c1	-25%	-18%	-26%	7.3µM*	8.2µM*	i
Cc1cc(C)nc(NS(=O)(=O)c2ccc(NC(=O)c3ccc(S(=O)(=O)N4CCOCC4)cc3)cc2)n1	2%	1%	1%	-2%	-16%	i
O=C(COC(=O)c1cc(Cl)ccc1O)NNC(=O)c1ccccc1F	-8%	-2%	-41%	-9%	-20%	?

Source: PubChem BioAssay (National Center for Advancing Translational Sciences (NCATS))
